Data: PubChem BioAssay AID1051 (The Scripps Research Institute Molecular Screening Center, 2008)
Out of some 99,000 compounds screened, about 340 (0.34%) were called active. What follows is part of a selection rich in actives, with near analogues and random picks from the rest. Values without a mark were called inactive. Cut-off read from the data, not from the text of the source: active = TR-FRET ratio above about 2300; inactive = the rest.

assay: TR-FRET detection interference compounds, primary screen, artefact control for PPARgamma SRC-1 recruitment agonists, biochemical, TR-FRET emission ratio (AID 1051); conditions: TR-FRET detection artefact counter-screen, at 8 µM, active compounds read high

Row | SMILES | TR-FRET ratio
1 | C/C(N)=C(/C#N)C(=O)COC(=O)c1cc(-c2ccccc2)nc2ccc(Br)cc12 | 1910
2 | C/C(CC(=O)Nc1cccc(F)c1)=N\NC(=O)C(=O)NC1CCCCC1 | 1840
3 | CCOc1ccc(CCNC(=O)CSc2cc(=O)n(C)c3ccc(Cl)cc23)cc1OCC | 2230
4 | CCN(C(=O)COc1cccnc1[N+](=O)[O-])C1CCS(=O)(=O)C1 (configuration not stated) | 1750
5 | O=[N+]([O-])c1cc(S(=O)(=O)N2CCCC2)ccc1NN=C1CCCC1 | 1910
6 | COc1cccc(NC(=S)NC(=O)c2c(Cl)c(C)nn2C)c1 | 2600 (active)
7 | CCOc1cnc(-c2c(-c3ccccc3Cl)noc2C)o1 | 1830
8 | CCSC1=NCCN1C(=O)c1ccc(S(=O)(=O)N(CC)CC)cc1 | 1800
9 | N#Cc1ccc(C(=O)Nc2nc(-c3cccs3)c(C(=O)C(F)(F)F)s2)cc1 | 2000
10 | Cc1cc(C)cc(NC(=S)NCCCN2CCOCC2)c1 | 1640
11 | CN1CCN(CC#CCC2(O)c3ccccc3-c3ccccc32)CC1 | 1610
12 | CCNc1ccc(C(=O)OCC(=O)N2c3ccccc3NC(=O)C2(C)C)cc1[N+](=O)[O-] | 1810
13 | COc1cc(NC(=O)COC(=O)CSc2ccc3ccccc3c2)c(C)cc1[N+](=O)[O-] | 1730
14 | CCN(CC)c1ccc(C(=O)c2cnc(/N=C/N(C)C)s2)cc1 | 1790
15 | Cn1cc(CCC(=O)N2CCCC(C(=O)c3ccc(C(C)(C)C)cc3)C2)cn1 (configuration not stated) | 2020
16 | CCN(CCn1cccn1)C(=O)CC1C(=O)NCCN1Cc1cccc(OC)c1OC (configuration not stated) | 1620
17 | Cc1cc(CNCc2c(C(=O)N(C)Cc3ccccc3)nc3ccccn23)nn1C | 1760
18 | COc1ccc(S(=O)(=O)N2CCCCCC2)cc1C(=O)OCC(=O)Nc1cc(C)on1 | 2360 (active)
19 | O=C(Nc1nnc(-c2ccco2)o1)c1ccc(S(=O)(=O)N2CCOCC2)cc1 | 1880
20 | CC(=O)Nc1ccc(S(=O)(=O)Nc2ccc(-c3ccc4nnc(C)n4n3)cc2)cc1 | 1930
21 | Cc1ccc2nc(-c3cccc(Br)c3)cc(C(=O)Nn3cnnc3)c2c1 | 1660
22 | N#Cc1c(NC(=O)C2CC(Cl)=CCC2C(=O)O)sc2c1CCCCC2 (configuration not stated) | 1990
23 | Cc1nc2ccccc2n1CC(=O)N/N=C/c1cccnc1 | 1750

Row | SMILES | TR-FRET ratio
24 | CNC(=O)NC(=O)C(OC(=O)c1cccc(S(=O)(=O)N2CCCCC2)c1)c1ccccc1 (configuration not stated) | 1550
25 | C=CCn1c(=NC(=O)c2cccs2)sc2cc(NC(C)=O)ccc21 | 2340 (active)
26 | O=C(NNS(=O)(=O)c1ccc(F)cc1)c1cnccn1 | 1930
27 | Cc1nc2ccccc2c(C)c1C(=O)c1ccc(F)cc1 | 1400
28 | C/C(N)=C(/C#N)C(=O)COC(=O)C1CCN(C(=O)c2ccc(Cl)cc2)CC1 | 1880
29 | Cc1nn(C)c(C)c1S(=O)(=O)N1CCC(CO)(Cc2ccc(Cl)cc2)CC1 | 1980
30 | COC(=O)c1ccc(CN2CCN(CCCc3ccccc3)C(CCO)C2)cc1 (configuration not stated) | 1770
31 | Cc1ccc(CN2CCN(/N=C/c3cccnc3)CC2)c(C)c1 | 1720
32 | CCOCCCNC(=S)N1CCC(NC(=O)C2CCCCC2)CC1 | 1730
33 | Cn1c(N)c(C(=O)COC(=O)c2ccccc2NCc2ccco2)c(=O)n(C)c1=O | 1870
34 | C/C(=N/O)c1ccc(N2C(=O)C3C4C=CC(C3C2=O)C2C3C(=O)N(c5ccc(/C(C)=N/O)cc5)C(=O)C3C42)cc1 (configuration not stated) | 1760
35 | COc1ccc(/C=C(\C#N)C(=O)ONC2=NCCCCC2)cc1 | 1820
36 | CC(C)CNC(=O)C(=O)Nc1ccc(N(C)C)cc1 | 1880
37 | Cc1c(CN2CCCC(C(=O)c3cccc(Cl)c3)C2)c(=O)n(-c2ccccc2)n1C (configuration not stated) | 1510
38 | Clc1cccc(-c2nc(NCC3CCCO3)c3ccccc3n2)c1 (configuration not stated) | 1630
39 | CC(NC(=O)CCC(=O)N1CCN(S(=O)(=O)c2ccc(Cl)cc2)CC1)c1ccccc1 (configuration not stated) | 2170
40 | COC(=O)c1c(C)[nH]c(C)c1-c1ccc([N+](=O)[O-])cc1 | 1710
41 | CC1CC(C)(C)NC(=S)N1CCC(=O)N1CCN(Cc2ccccc2)CC1 (configuration not stated) | 1810
42 | O=C(COC(=O)c1ccc(F)cc1)Nc1nc2ccc([N+](=O)[O-])cc2s1 | 1760
43 | Cc1ccc(NC(=S)N(CCN2CCCCC2)Cc2ccco2)cc1C | 1560
44 | O=c1c2ccccc2c(-c2ccccc2)nn1Cc1ccccc1 | 1740
45 | O=C(Nc1ccc(N2CCN(C(=O)c3cccs3)CC2)cc1)c1cccnc1Cl | 1580
46 | Cn1c(=O)cc(SCC(=O)N2CCCC2)c2cc(Cl)ccc21 | 3640 (active)

Row | SMILES | TR-FRET ratio
47 | CN(C)c1ccc(N/C=C/C(=O)C(F)(F)F)cc1 | 2320 (active)
48 | CCC(C)NC(=O)/C=C/c1ccc(S(=O)(=O)NCc2ccco2)cc1 (configuration not stated) | 1910
49 | COC(=O)C(C)N=Cc1ccccc1 (configuration not stated) | 1960
50 | CN(CCOc1ccc(Br)cc1)CC(=O)Nc1cccc(S(=O)(=O)NC2=NCCC2)c1 | 1830
51 | Cc1ccc(N2C(=O)C(CC(=O)Nc3cccc(F)c3)N(CCc3ccncc3)C2=O)cc1 (configuration not stated) | 1810
52 | Cc1ccc(NS(=O)(=O)c2cccs2)cc1S(=O)(=O)N1CCCCCC1 | 2400 (active)
53 | O=C(CCC1CCCN(Cc2ccc(O)c(Cl)c2)C1)NCc1ccccc1F (configuration not stated) | 1790
54 | COc1ccc(/C=N/NC(=O)Cn2cc(C(F)(F)F)ccc2=O)cc1 | 1880
55 | S=C(Cc1ccc(Cl)cc1)N1CCOCC1 | 2050
56 | O=C(NNC1=C(C(=O)C(F)(F)F)CCC1)c1ccncc1 | 1980
57 | CCOC(=O)NC(=O)C(=CNc1cccc(OC)c1)C(=O)NC(=O)OCC | 1950
58 | O=C(Nc1ccncc1)c1cc(-c2ccccn2)nc2ccc(Br)cc12 | 1860
59 | COc1cc(C(=O)OCc2ccc([N+](=O)[O-])cc2)cc(OC)c1OC | 1470
60 | Cc1nc(N)c(Br)c(C)c1Br | 1890
61 | O=C(COC(=O)c1cc(S(=O)(=O)N2CCCCC2)ccc1Cl)NCc1ccco1 | 1930
62 | CCN(CCCNC(=O)CSc1cc(=O)n(C)c2cc(Cl)ccc12)Cc1ccccc1 | 3020 (active)
63 | COC(=O)c1onc(-c2c(OC)cc(OC)cc2OC)c1C(=O)OC | 1640
64 | CCOC(=O)c1sc(-c2cccc([N+](=O)[O-])c2)cc1N | 1540
65 | O=C(CCc1ccc(S(=O)(=O)N2CCOCC2)cc1)NN=C1CCCCCCC1 | 1980
66 | O=C(NCCCNc1ccc([N+](=O)[O-])cc1Cl)c1ccccc1F | 1920
67 | O=C(/C=C\c1ccc2c(c1)OCO2)NC1(C(=O)Nc2ccc3c(c2)OCCO3)CCCCC1 | 1600
68 | O=C(CO/N=C/c1ccc(OC(F)F)cc1)NCc1ccc(F)cc1 | 1970
69 | Cc1sc2nc(CC(N)=O)[nH]c(=O)c2c1-c1ccccc1 | 1690

Row | SMILES | TR-FRET ratio
70 | N#Cc1c(-c2ccc(Cl)cc2)c2c([nH]c1=S)CCCC2 | 2380 (active)
71 | O=C(CSc1cccc[n+]1[O-])NCCCc1ccccc1 | 1620
72 | Cc1cc(C)nc(/N=C2\NC(=O)CC(C(=O)O)N2c2ccc(Cl)cc2Cl)n1 (configuration not stated) | 1900
73 | CCOc1c(CNCc2ccc(C(=O)O)cc2)cccc1OC | 1910
74 | CC(C)CCN1C(=O)c2ccc(C(=O)Nc3cccc(S(N)(=O)=O)c3)cc2C1=O | 1840
75 | COc1ccc(-n2nnnc2SCC(=O)NCc2cccs2)cc1 | 1830
76 | CCOC(=O)Cc1csc(NC(=O)CSc2ccc(Br)cc2)n1 | 1780
77 | Cc1nc(N2CCC(C)CC2)c2c(C)c(C(=O)Nc3cc(F)ccc3C)sc2n1 | 2400 (active)
78 | Cc1ccc(-c2cn3cc([N+](=O)[O-])ccc3n2)cc1 | 1970
79 | Cc1cc(NC(=O)COC(=O)c2ccc(F)c(S(=O)(=O)N3CCOCC3)c2)no1 | 1740
80 | CCC(CC)C(=O)N1CCN(c2cccc(C)c2C)CC1 | 1600
81 | CCN(CC)S(=O)(=O)c1ccc(Cl)c(NC(=O)c2ccncc2)c1 | 1750
82 | CC(NC(=O)COC(=O)c1ccc2c(c1)OCO2)c1ccccc1 (configuration not stated) | 1700
83 | Cc1nc2ccc(NC(=S)N3CCC(C)CC3)cc2nc1C | 1940
84 | CC(C)n1c(=O)[nH]c2cc(C(=O)Nc3ccccc3)ccc21 | 1850
85 | Cc1cccc(-c2nc3ccccc3c(=O)n2NC(=O)Cc2ccc(Cl)cc2)c1 | 1630
86 | CNc1[nH]ncc1[N+](=O)[O-] | 1620
87 | CCn1c(=O)cc(SCC(=O)NCCC2=CCCCC2)c2ccccc21 | 2120
88 | Cc1nn(C)c(C(=O)NNC(=S)NC2CCCCC2)c1Cl | 1630
89 | CCN(CC)C(=O)Cn1cc(S(=O)(=O)CC(=O)NCc2ccc3c(c2)OCO3)c2ccccc21 | 1870
90 | COC(=O)c1ccc(NC(=S)Nc2cccc(C)n2)cc1 | 1830
91 | O=C(NCc1ccccn1)c1cc(Br)ccc1Cl | 1780
92 | Fc1ccc(COc2cccc(-c3n[nH]c(=S)o3)c2)cc1 | 3340 (active)
